Several values for one entry are separate records, joined by “and”; a condition that tells them apart may be missing. Identical values can stand only once. Results filed as inconclusive are left out. A structure can be active in one record and inactive in another. Activity calls are given as the source filed them. Unless noted, calls come from the whole dose curve; as a rule, active = well fitted curve in the direction sought with a large enough effect in the repeat runs; inconclusive = weak or mixed curves; inactive = no such curve, though single readings can be large; an effect the other way counts as inactive or inconclusive.
Columns and labels:
[1] = qHTS assay for small molecule agonists of the p53 signaling pathway (AID 651631; calls by dose curve; note: nearly all actives have a fitted effect of over 15% in size)
Summary of the method: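 HCT-116 cells carrying a beta-lactamase reporter under p53 response elements were dosed with compound for 16 h at 37 °C. LiveBLAzer B/G FRET substrate was then added for 2 h at room temperature, and fluorescence intensity was read to detect pathway agonism.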

[2] = qHTS assay for small molecules that induce genotoxicity in human embryonic kidney cells expressing luciferase-tagged ATAD5 (AID 651632); note: nearly all actives have a fitted effect of over 15% in size
Summary of the method: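 Luminescent reporter readout, HEK293T ATAD5-luc line: 16 hr drug exposure (37C, 5% CO2) followed by Amplite, 30 min RT.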

[3] = qHTS assay for small molecules that induce genotoxicity in human embryonic kidney cells expressing luciferase-tagged ATAD5 - cell viability (AID 651634; calls by dose curve; note: nearly all actives have a fitted effect of over 25% in size; note: potency is the fitted concentration of half-maximal effect)
Summary of the method: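 Viability read: CellTiter-Fluor fluorescence, 30 min at 37C. Cells: HEK293T, luciferase-tagged ATAD5. Exposure: 15.5 hr, 37C, 5% CO2, compound or DMSO vehicle.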

[4] = qHTS assay to test for compound auto fluorescence at 535 nm (green) in HEK293 cells (AID 720680)
[5] = qHTS assay to test for compound auto fluorescence at 460 nm (blue) in HepG2 cell free culture (AID 720685)
Summary of the method: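 Compound (23 nL) or DMSO pinned into cell-free MEM with 10% FBS; blue fluorescence read at 405/460 nm excitation/emission, expressed as auto-fluorescence equivalency to triamterene.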

[6] = target: Glucocorticoid receptor (Homo sapiens) (UniProt P04150); experiment: qHTS assay to identify small molecule antagonists of the glucocorticoid receptor (GR) signaling pathway (AID 720692; active = well fitted inhibition curve with a large enough effect in the signal ratio in the repeat runs, not every such curve was filed as active; the % refers to the signal ratio)
Summary of the method: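 Inhibition of glucocorticoid signalling is measured in HeLa cells with a GRE-controlled beta-lactamase reporter; cells are co-treated with compound and 5 nM dexamethasone (final) for 18 h before FRET substrate readout.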

[7] = qHTS assay for identifying genotoxic compounds that show differential cytotoxicity against isogenic chicken DT40 cell lines with known DNA damage response pathways - wild type cell line (AID 743012); note: nearly all actives have a fitted effect of over 60% in size; note: potency is the fitted concentration of half-maximal effect
Summary of the method: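 First, wild type DT40 cells were plated at 300 per well and equilibrated about 0.5 h at 37 C/5% CO2. Next, compounds in DMSO were added and exposure lasted 40 h. Finally, CellTiter-Glo was added for 30 min at room temperature and luminescence recorded.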

[8] = qHTS assay for identifying genotoxic compounds that show differential cytotoxicity against isogenic chicken DT40 cell lines with known DNA damage response pathways - Rev3 mutant cell line (AID 743014); note: nearly all actives have a fitted effect of over 55% in size; note: potency is the fitted concentration of half-maximal effect
[9] = qHTS assay to identify small molecule antagonists of the androgen receptor (AR) signaling pathway using the MDA cell line - cell viability counter screen (AID 743041; note: nearly all actives have a fitted effect of over 45% in size; note: potency is the fitted concentration of half-maximal effect)
Summary of the method: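 Same-well cytotoxicity was assessed by CellTiter-Fluor in MDA-kb2 AR-luc cells after 16 h of compound treatment under R1881 agonism.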

[10] = qHTS assay to identify small molecule antagonists of the thyroid receptor (TR) signaling pathway - cell viability counter screen (AID 743064); note: nearly all actives have a fitted effect of over 50% in size; note: potency is the fitted concentration of half-maximal effect
Summary of the method: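 GH3.TRE-Luc rat pituitary cells dosed after 4 hr plating, co-stimulated with T3 at 1 nM final, incubated 23.5 h at 37 C. Viability measured in the same wells by CellTiter-Fluor fluorescence after 30 min further at 37 C.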

[11] = qHTS assay to identify small molecule antagonists of the thyroid receptor (TR) signaling pathway (AID 743065); note: nearly all actives have a fitted effect of over 55% in size; note: potency is the fitted concentration of half-maximal effect
Summary of the method: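 GH3.TRE-Luc rat pituitary cells (two TREs driving luciferase) were dosed with compound, then stimulated with 1 nM T3 (final) for 23.5 h at 37 C. ONE-Glo luminescence was the read-out, with CellTiter-Fluor fluorescence as the cytotoxicity counter-screen.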

[12] = test system: thyroid hormone receptor (rat, GH3 cells); experiment: qHTS assay to identify small molecule agonists of the thyroid receptor (TR) signaling pathway (AID 743066; calls by dose curve)
[13] = target: Estrogen receptor (Homo sapiens) (UniProt P03372); experiment: qHTS assay to identify small molecule antagonists of the estrogen receptor alpha (ER-alpha) signaling pathway (AID 743069; active = well fitted curve in the direction sought with a large enough effect in the signal ratio in the repeat runs, not every such curve was filed as active; the % refers to the signal ratio; note: potency is the fitted concentration of half-maximal effect)
Summary of the method: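 Reporter cells (ER-alpha-bla, HEK293 background) are conditioned overnight in stripped-serum medium (2% charcoal-stripped FBS). Compound and 17beta-estradiol exposure runs 18 hr at 37C, 5% CO2.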

[14] = target: Estrogen receptor (Homo sapiens) (UniProt P03372); experiment: qHTS assay to identify small molecule agonists of the estrogen receptor alpha (ER-alpha) signaling pathway (AID 743075; calls by dose curve;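 note: HEK293 GripTite cells with ER-alpha and UAS-driven beta-lactamase reporter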)
[15] = target: Estrogen receptor (Homo sapiens) (UniProt P03372); experiment: qHTS assay to identify small molecule agonists of the estrogen receptor alpha (ER-alpha) signaling pathway using the BG1 cell line (AID 743079); note: nearly all actives have a fitted effect of over 20% in size
[16] = qHTS assay to identify small molecule antagonists of the estrogen receptor alpha (ER-alpha) signaling pathway using the BG1 cell line (AID 743080; calls by dose curve;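 note: BG1 cells stimulated with 17beta-estradiol alongside compound; nearly all actives have a fitted effect of over 25% in size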; note: potency is the fitted concentration of half-maximal effect)
Summary of the method: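 Seeding, 24 h rest, compound transfer from DMSO, 17beta-estradiol addition, 21.5 h incubation, CellTiter-Fluor (30 min, 37 C), then ONE-Glo (30 min, room temperature): this sequence was run on BG1-Luc-4E2 reporter cells.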

[17] = qHTS assay to identify small molecule antagonists of the estrogen receptor alpha (ER-alpha) signaling pathway using the BG1 cell line - cell viability counter screen (AID 743081);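 note: compound given together with 17beta-estradiol as the ER stimulus; series mostly up to about 70 µM; nearly all actives have a fitted effect of over 45% in size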
[18] = target: Peroxisome proliferator-activated receptor gamma (Homo sapiens) (UniProt P37231); experiment: qHTS assay to identify small molecule agonists of the peroxisome proliferator-activated receptor gamma (PPARg) signaling pathway (AID 743094; active = well fitted activation curve with a large enough effect in the signal ratio in the repeat runs, not every such curve was filed as active; the % refers to the signal ratio)
Summary of the method: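 Compounds dissolved in DMSO were added to PPARg UAS-bla HEK293H cells for 17 h at 37C, and reporter expression was quantified by fluorescence intensity after 1 h with LiveBLAzer B/G FRET substrate.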

[19] = qHTS assay for small molecule disruptors of the mitochondrial membrane potential (AID 720635); note: potency is the fitted concentration of half-maximal effect
Summary of the method: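 HepG2 cells exposed to compound 1 hr at 37C, then Mito-MPS dye 30 min. Ratio read of aggregate (540/590 nm) versus monomer (490/535 nm) fluorescence.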

[20] = qHTS assay to identify small molecule phospholipidosis (PLD) inducers (AID 1259344; active = well fitted curve in the direction sought with a large enough effect; an effect the other way counts as inactive or inconclusive)
Summary of the method: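 Quantitative HTS in HepG2: compound plus LipidTOX Red dye for 24 h, paraformaldehyde fixation with Hoechst 33342, widefield high-content imaging; amiodarone as positive and DMSO as negative control.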

Measured: Potency

Chain of Peroxisome proliferator-activated receptor gamma (Homo sapiens) (P37231 whole entry, looked up): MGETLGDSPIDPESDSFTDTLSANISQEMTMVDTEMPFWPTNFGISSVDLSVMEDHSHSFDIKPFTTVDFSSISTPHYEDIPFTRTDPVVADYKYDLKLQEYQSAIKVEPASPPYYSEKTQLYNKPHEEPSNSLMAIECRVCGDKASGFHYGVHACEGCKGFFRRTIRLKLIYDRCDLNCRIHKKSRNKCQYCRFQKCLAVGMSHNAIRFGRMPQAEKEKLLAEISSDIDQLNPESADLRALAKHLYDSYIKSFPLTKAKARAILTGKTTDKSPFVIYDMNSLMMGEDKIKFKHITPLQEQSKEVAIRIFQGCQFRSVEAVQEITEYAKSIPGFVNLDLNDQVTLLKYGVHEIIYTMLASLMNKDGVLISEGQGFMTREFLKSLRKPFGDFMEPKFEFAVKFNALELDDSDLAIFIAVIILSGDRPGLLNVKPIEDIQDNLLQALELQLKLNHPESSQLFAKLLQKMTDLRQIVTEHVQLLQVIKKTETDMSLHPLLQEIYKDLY
Chain of Estrogen receptor (Homo sapiens) (P03372 whole entry, looked up): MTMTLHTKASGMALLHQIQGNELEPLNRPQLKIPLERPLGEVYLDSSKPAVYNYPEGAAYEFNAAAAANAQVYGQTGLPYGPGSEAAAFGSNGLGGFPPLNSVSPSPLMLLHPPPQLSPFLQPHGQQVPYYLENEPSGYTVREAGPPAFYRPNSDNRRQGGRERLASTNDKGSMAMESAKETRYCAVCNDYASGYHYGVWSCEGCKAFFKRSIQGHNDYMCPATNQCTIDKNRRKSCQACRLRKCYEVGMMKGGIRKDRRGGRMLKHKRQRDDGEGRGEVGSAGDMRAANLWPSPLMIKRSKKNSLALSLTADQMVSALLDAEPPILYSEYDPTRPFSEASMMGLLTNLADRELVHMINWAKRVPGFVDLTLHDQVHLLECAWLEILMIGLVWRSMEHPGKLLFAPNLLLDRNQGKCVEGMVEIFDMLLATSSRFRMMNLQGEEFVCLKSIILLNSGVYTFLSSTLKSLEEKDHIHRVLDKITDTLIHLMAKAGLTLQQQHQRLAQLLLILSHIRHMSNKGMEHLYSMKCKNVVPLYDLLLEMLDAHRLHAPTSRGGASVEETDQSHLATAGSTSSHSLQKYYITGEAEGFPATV
Chain of Glucocorticoid receptor (Homo sapiens) (P04150 whole entry, looked up): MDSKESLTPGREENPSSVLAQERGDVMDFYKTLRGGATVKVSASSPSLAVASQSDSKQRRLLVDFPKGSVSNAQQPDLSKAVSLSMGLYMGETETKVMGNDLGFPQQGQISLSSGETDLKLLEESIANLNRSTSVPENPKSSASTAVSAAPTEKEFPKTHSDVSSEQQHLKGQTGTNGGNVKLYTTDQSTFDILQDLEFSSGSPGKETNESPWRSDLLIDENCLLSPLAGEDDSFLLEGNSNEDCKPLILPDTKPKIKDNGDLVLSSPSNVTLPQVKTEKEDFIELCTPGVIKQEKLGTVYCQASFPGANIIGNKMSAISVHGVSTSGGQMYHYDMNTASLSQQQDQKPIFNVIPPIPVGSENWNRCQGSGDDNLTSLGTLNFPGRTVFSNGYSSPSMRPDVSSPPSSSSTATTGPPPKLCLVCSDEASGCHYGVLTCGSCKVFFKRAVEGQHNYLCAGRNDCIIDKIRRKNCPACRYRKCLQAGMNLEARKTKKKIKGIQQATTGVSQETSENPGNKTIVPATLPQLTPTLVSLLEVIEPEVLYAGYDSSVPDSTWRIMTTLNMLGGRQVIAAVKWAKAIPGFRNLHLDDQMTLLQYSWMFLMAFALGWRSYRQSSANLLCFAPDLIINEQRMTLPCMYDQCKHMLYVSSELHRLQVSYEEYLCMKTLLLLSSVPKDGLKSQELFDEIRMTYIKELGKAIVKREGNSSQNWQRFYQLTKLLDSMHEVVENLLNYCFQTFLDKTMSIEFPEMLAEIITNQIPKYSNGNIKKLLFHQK

CN=C1CN(O)C(c2ccccc2)=c2cc(Cl)ccc2=N1
inactive: [1] | [2] | [3] | [4] | [5] | [6] | [7] | [8] | [9] | [10] | [11] | [12] | [13] | [14] | [15] | [16] | [17] | [18]

C=CCOc1c(Br)cc(C(C)(C)c2cc(Br)c(OCC=C)c(Br)c2)cc1Br
inactive: [1] | [6]

CNC(=O)Oc1ccc2c(c1)[C@]1(C)CCN(C)[C@@H]1N2C
inactive: [1]

CCC(N)Cc1c[nH]c2ccccc12 (stereo unspecified)
inactive: [1] | [2] | [3] | [4] | [8] | [9] | [10] | [11] | [12] | [16] | [18]
inactive and 68.8 µM (active): [7]
active: [19] 21.1 µM

C[C@@H]1[C@H]2Cc3ccc(O)cc3[C@]1(C)CCN2C
inactive: [2] | [3] | [19] | [4] | [5] | [9] | [12] | [17] | [20]
active: [7] 89.3 µM | [11] 50.2 µM

CCCCNC(C)(C)[P+](=O)O
inactive: [3] | [19] | [4] | [5] | [7] | [8] | [9] | [10] | [11] | [12] | [13] | [14] | [15] | [16] | [18] | [20]

C[C@H]1[C@H]2Cc3ccc(O)cc3[C@]1(C)CCN2CCc1ccccc1
active: [7] 6.8 µM | [8] 15.2 µM | [10] 30.4 µM | [11] 27.1 µM
inactive: [2] | [3] | [4] | [5] | [6] | [12] | [13] | [14] | [15] | [20]

CN1CC[C@@]23CCCC[C@@H]2[C@@H]1Cc1ccc(O)cc13
inactive: [2] | [19] | [4] | [5] | [9] | [10] | [13] | [14] | [16] | [17] | [18] | [20]

COc1cc([C@@H]2c3cc4c(cc3[C@H](O)[C@H]3COC(=O)[C@H]23)OCO4)cc(OC)c1OC
inactive: [1]

C#CC(C)(O)CC (stereo unspecified)
inactive: [1] | [2] | [3] | [4] | [5] | [6] | [7] | [8] | [9] | [11] | [12] | [13] | [14] | [15] | [16] | [17] | [18]

Brc1ccc(Oc2ccc(Br)cc2)cc1
inactive: [1]

C[C@@H]([C@H](O)c1ccccc1)N(C)C
inactive: [1] | [2] | [3] | [4] | [5] | [6] | [7] | [9] | [10] | [11] | [12] | [13] | [14] | [15] | [16] | [17] | [18]

O=C(Cl)c1cccc(C(=O)Cl)c1
inactive: [1]

CCCCCc1cc(O)c2c(c1)OC(C)(C)c1ccc(C)cc1-2
active: [3] 23.7 µM | [19] 1.68 µM | [7] 9.44 µM | [8] 11.9 µM | [10] 13.3 µM | [11] 13.3 µM | [16] 29.8 µM
inactive: [2] | [5] | [20]

CN(C)CCCCCCN(C)C (tested in a mixture with another compound)
inactive: [3] | [19] | [4] | [5] | [6] | [7] | [8] | [9] | [10] | [11] | [12] | [17] | [20]

CCOC(=O)C1(c2ccccc2)CCCN(C)CC1 (stereo unspecified)
inactive: [2] | [3] | [19] | [5] | [6] | [7] | [8] | [9] | [10] | [11] | [12] | [13] | [14] | [15] | [16] | [17] | [18] | [20]

O.O.O.O=C([O-])C(O)C(O)C(=O)[O-].O=C([O-])C(O)C(O)C(=O)[O-].[K+].[K+].[Sb].[Sb] (stereo unspecified)
inactive: [2] | [4] | [14] | [17] | [20]
active: [9] 18.8 µM | [10] 29.8 µM | [13] 19 µM [inhibitor]

COc1ccc(OC)c(C[C@H](C)N)c1
inactive: [3] | [19] | [4] | [5] | [8] | [10] | [14] | [15] | [16] | [17] | [18] | [20]

Cc1ccc(C)cc1
inactive: [1]

C[N+](C)(C)CCCCCCCCCC[N+](C)(C)C
inactive: [6]

C[C@@H](N)C(=O)c1ccccc1
inactive: [2] | [3] | [19] | [4] | [5] | [6] | [8] | [9] | [10] | [11] | [12] | [14] | [15] | [16] | [17] | [18] | [20]

COc1ccc(C)cc1N
inactive: [1]

Clc1ccc(Cl)c(Cl)c1Cl
inactive: [1]

From PubChem BioAssay (Tox21)
